Anthrax LF prot: inhibitors of Bacillus anthracis lethal factor protease | multiplex microsphere protease cleavage assay, LF | inhibition, % at 10 µM | 360,000 compounds, 0.12% hits; also: plate controls were buffer without enzyme for full effect and enzyme alone for no effect
Autofluor counter: flagged as autofluorescent in microsphere protease counterscreen. 360,000 compounds, 3.1% hits. fluorescence intensity (test concentration not listed). compound autofluorescence counterscreen, microsphere flow cytometry; hits give high values. AID 624483; in the data active = fluorescence intensity above about 16000; inconclusive = no clear call, values can overlap the other calls
MazEF act: MazEF (E. coli) toxin RNase activation; P0AE70; FAM/BHQ RNA-DNA oligo cleavage fluorescence, 5 h; activation, % at 20 µM; 350,000 compounds, 0.32% hits; AID 504720; in the data active = activation above about 50%
Target sequence (P0AE70 whole entry, looked up): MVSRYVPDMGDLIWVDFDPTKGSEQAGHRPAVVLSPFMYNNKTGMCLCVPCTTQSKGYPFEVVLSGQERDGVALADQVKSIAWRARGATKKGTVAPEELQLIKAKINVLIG
BoNT-A LC inh2: blocks Botulinum neurotoxin A light chain protease; AID 588499; 360,000 compounds, 0.17% hits; multiplex microsphere protease substrate cleavage, flow cytometry; inhibition, % at 10 µM; also: plate controls were buffer without enzyme for full effect and enzyme alone for no effect
BoNT-F LC inh: inhibitors of Botulinum neurotoxin F light chain protease. Multiplex microsphere protease cleavage assay, flow cytometry. inhibition, % at 10 µM. 360,000 compounds, 0.22% hits; in the data active = inhibition above about 35%, passing the limit was not always enough; inconclusive = no clear call, values can overlap the other calls; also: plate controls were buffer without enzyme for full effect and enzyme alone for no effect
An asterisk follows results filed as active; ? = inconclusive; / = no result shown. Most compounds without a hit are left out; they make up all but 3.7% or so of the library. Rule as the data show it, unless noted: active = inhibition above about 30%; inconclusive = no clear call, values can overlap the other calls; inactive = below that.

SMILES	Anthrax LF prot	Autofluor counter	MazEF act	BoNT-A LC inh2	BoNT-F LC inh
CS(=O)(=O)N1CCC(C(=O)Nc2cccc(F)c2)CC1	-14	3978	18	4	39*
O=C1c2cc(S(=O)(=O)NCCCO)ccc2-c2ccc(S(=O)(=O)NCCCO)cc21	-1	21753*	3	3	1
CCCc1cc(C(=O)N2CCN(C(c3ccccc3)c3ccccc3)CC2)no1	-4	5879	1	0	1
Cc1cc(C(=O)CSc2nc3ccccc3[nH]2)c(C)n1CC1CCCO1 (stereo not given)	-5	17964*	-4	-8	-10
COC(=O)c1cc(OC)c(OC)cc1NC(=S)N1CCC(C(N)=O)CC1	-3	17588*	-6	-4	-6
CCN(CC)C(=O)CSc1nc(N)c(C#N)c(-c2cccs2)c1C#N	-2	21936*	-6	?	-1
COc1cc(OC)nc(C(NC(=O)C2CCN(Cc3ccc(Oc4ccccc4)cc3)CC2)c2ccccc2C)n1 (stereo not given)	-2	4076	/	-1	-6
Cc1ccc(NC(=O)c2ccc(NCCc3ccccc3)c([N+](=O)[O-])c2)cc1F	2	11272	50	-3	-8
CCC(C)(C)n1nnnc1C(C(C)C)N(CCN1CCOCC1)Cc1cc2cccc(C)c2[nH]c1=O (stereo not given)	0	21802*	-8	4	3
COC(=O)c1c(C(=O)OC)c(-c2ccc(Cl)c(Cl)c2)n2c1CCC2	-6	10365	-5	0	1
C[C@@H]1CN([C@@H](C)CO)C(=O)CCCn2nncc2CO[C@H]1CN(C)S(=O)(=O)c1cn(C)cn1	-4	3862	0	0	0
CCOc1ccc(S(=O)(=O)NCCC(=O)NCc2cccnc2)cc1	/	/	-4	/	/
N#Cc1cccc(NC(=O)CCc2ccc(S(=O)(=O)N3CCOCC3)cc2)c1	-2	4222	10	0	2
CN(CC(=O)Nc1ccncc1)S(=O)(=O)c1ccc(Br)cc1	-4	7812	5	0	3
CCOC(=O)CNC(=O)COc1coc(CN2CCN(c3ccccc3)CC2)cc1=O	-2	5349	0	1	-2
COc1ccc(OC)c(Nc2nc(-c3cccc([N+](=O)[O-])c3)nc3ccccc23)c1	-3	25968*	-1	-4	-8
N#Cc1cccc(C(c2nnnn2C2CCCC2)N2CCC(Cc3ccccc3)CC2)c1 (stereo not given)	-2	5535	-10	-1	-2
Cc1ccc(OCCn2cc(/C(N)=N/O)c3ccccc32)cc1C	-4	17016*	-3	-1	-15
Cc1[nH]c(=O)c(C#N)c2c1CCCC2	-2	22068*	6	4	4
COC(=O)c1ccc2c(=O)[nH]c(COC(=O)c3cccc(S(=O)(=O)N4CCOCC4)c3)nc2c1	3	5424	1	4	8
C=CCNCCCCOc1ccc(C)cc1[N+](=O)[O-]	2	4187	7	1	8
Cc1ccc(NC(=O)CSc2nnc(CCNC(=O)OC(C)(C)C)o2)c(C)c1	8	9877	-2	0	-3
C1CCCN(CCCCN2CCCCCC2)CC1	-5	21776*	5	5	4
Clc1cccc(Cl)c1CO/N=C/c1c(-c2ccccc2)nc2n1CCS2	-4	23470*	-9	?	-7
O=C1CCC(C(=O)OCc2ccccc2)N1 (stereo not given)	0	24033*	-4	-1	-1
SMILES	Anthrax LF prot	Autofluor counter	MazEF act	BoNT-A LC inh2	BoNT-F LC inh
CCC1C(=O)N(c2nc(C)cc(C)n2)N=C1C (stereo not given)	3	19066*	-3	2	0
C=CCn1cc(/C=C/c2cc[n+](C)cc2)c2ccccc21	-12	5216	70*	-1	6
N#CCC1c2ccccc2CCN1C(=O)Nc1ccc(C(F)(F)F)cc1 (stereo not given)	-7	16726*	2	-1	-5
COc1ccc(-c2nnc3ccc(SCC(=O)N4CCOCC4)nn23)cc1	1	5270	-1	0	2
COc1c(C)cc(C(O)c2ncc(-c3ccccc3C)[nH]2)cc1C (stereo not given)	-6	3683	/	0	-3
CC(C)c1ccc(NC(=O)c2ccccc2NC(=O)C2CCCCC2C(=O)O)cc1 (stereo not given)	15	3399	7	0	?
O=C(c1ccc(Cn2cc(Br)cn2)cc1)N1CCN(c2ccccc2)CC1	5	23168*	0	1	-1
NC(=O)C1CCN(C(=O)C(=O)c2cn(CC(=O)N3CCCCCC3)c3ccccc23)CC1	39*	7217	-17	39*	17
COCCC(=O)N1CCC(Oc2ccc(C(=O)N(C)Cc3cc(C)no3)cc2)CC1	-1	4928	7	1	1
COc1ccc(C(=O)Nc2nc(C)c(C(C)=O)s2)cc1S(=O)(=O)N1CCOCC1	/	/	69*	/	/
